# Compound activity (PubChem)
# Rows were chosen to be rich in hits. Some 6.9% of all compounds tested hit in one or more screens of this group.
# MCF10A rerep – inducers of DNA re-replication in MCF 10A breast cells; MCF 10A DNA re-replication, Hoechst nuclear intensity, 48 h; Potency, µM (highest dose often 46.1 µM), inactives show at the highest dose activity, positive = re-replication, actives largely listed as activators; 350,000 tested, 2.9% active; AID 624296; note: potency is the fitted concentration of half-maximal effect; % of control where 0% means no effect; nearly all actives have a fitted effect of over 50% in size
# Giardia killer – Giardia lamblia killing | Giardia lamblia trophozoite viability | activity change, % at 7.66 µM, hits read low | 340,000 tested, 0.15% active; in the data active = activity change below about -80%; inconclusive = between about -30% and that limit;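 note: parasites exposed to compound for two days anaerobically before the ATP read; % is set by controls: 0 for no effect and ±100 for the full control effect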
#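 Trophozoites 100 cells/well + cpd; 48 hrs, 37 deg C, anaerobic. ATPLite 1-Step added, 15-30 min RT, luminescence read (ATP-based viability).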
# S-ASM inh – blocks human secretory acid sphingomyelinase; placental ASM, HMU-PC fluorogenic substrate, 60 min; AID 504937; 340,000 tested, 0.006% active; Potency, µM (highest dose often 57.5 µM), without a hit: at the highest dose activity change, negative = inhibition, usual class: inhibitors; P17405; note: potency is the fitted concentration of half-maximal effect
# Target sequence (P17405 47-631 limits assumed): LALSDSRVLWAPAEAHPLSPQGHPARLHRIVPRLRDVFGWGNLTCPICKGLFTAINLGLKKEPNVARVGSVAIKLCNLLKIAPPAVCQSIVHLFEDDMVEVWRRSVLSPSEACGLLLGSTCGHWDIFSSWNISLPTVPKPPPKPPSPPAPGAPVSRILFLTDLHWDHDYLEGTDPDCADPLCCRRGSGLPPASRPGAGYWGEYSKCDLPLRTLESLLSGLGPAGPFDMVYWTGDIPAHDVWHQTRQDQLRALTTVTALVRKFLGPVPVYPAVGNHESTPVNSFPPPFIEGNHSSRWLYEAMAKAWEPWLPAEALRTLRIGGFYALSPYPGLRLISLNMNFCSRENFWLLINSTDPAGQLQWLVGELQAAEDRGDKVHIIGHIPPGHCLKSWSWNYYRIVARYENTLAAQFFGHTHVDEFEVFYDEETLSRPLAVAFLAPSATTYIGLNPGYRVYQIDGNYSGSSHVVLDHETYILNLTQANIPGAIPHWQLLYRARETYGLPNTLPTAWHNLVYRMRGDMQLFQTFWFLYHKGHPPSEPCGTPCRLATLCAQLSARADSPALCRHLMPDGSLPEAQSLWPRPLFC
#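 HMU-PC0 cleavage (9 uM final) by human placental ASM, 60 min at 37 °C following 10 min compound exposure at RT; stopped at pH 10, fluorescence Ex 386/Em 447 nm.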
# SW480 rereplic – DNA re-replication induction in SW480 cells. Potency, µM (series often up to 46.1 µM), for inactives: at the highest dose re-replication activation, usual class: activators. 340,000 tested, 1.8% active. SW480 DNA re-replication, Hoechst DNA content imaging, 48 h; note: potency is the fitted concentration of half-maximal effect; % of control where 0% means no effect; nearly all actives have a fitted effect of over 55% in size
#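 SW480 cells exposed to compounds for 48 hr at 37 C, 5% CO2, then Hoechst-stained 40 min. Nuclear DNA content imaged by fluorescence scanning (405 nm excitation, 500-530 nm emission); re-replication scored as increased high-intensity nuclei.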
# KB-3-1 cytotox – KB-3-1 parental cell cytotoxicity | AID 1347075 | 400,000 tested, 1.4% active | Potency, µM (highest dose often 46.1 µM), usual class: cytotoxic | KB-3-1 viability, CellTiter-Glo ATP luminescence, 72 h; note: potency is the fitted concentration of half-maximal effect; % is set by controls: 0 for no effect and ±100 for the full control effect; nearly all actives have a fitted effect of over 60% in size
#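 Multi-concentration cytotoxicity screen in KB-3-1 cells grown in DMEM lacking phenol red with 10% FBS. After 72 h at 37 °C with compound, ATP-dependent luminescence was recorded.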
# KB-V1 MDR tox – kills drug-selected multidrug resistant KB-V1 cells; Potency, µM (titrated, usually from 46.1 µM), hits mostly cytotoxic; 400,000 tested, 3.4% active; KB-V1 MDR cells viability, CellTiter-Glo, 72 h; note: potency is the fitted concentration of half-maximal effect; % is set by controls: 0 for no effect and ±100 for the full control effect; nearly all actives have a fitted effect of over 60% in size
#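 In this primary screen, KB-V1 cells overexpressing P-gp are incubated with library compounds (lowest to highest concentration) for 72 h at 37 degrees C before a luminescent ATP viability read.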
# * hit, by the source's call; i = inactive; u = inconclusive; x = no result shown; [ ] = remark or other dose. Unless noted, calls come from the whole dose curve; as a rule, active = well fitted curve in the direction sought with a large enough effect; inconclusive = small, poorly fitted or top-dose-only effect, or another doubt; inactive = no such curve, though single readings can be large; an effect the other way counts as inactive or inconclusive.
SMILES,MCF10A rerep,Giardia killer,S-ASM inh,SW480 rereplic,KB-3-1 cytotox,KB-V1 MDR tox
C=C(CN(C)C)C(=O)c1ccc(OC2OC(COC(C)=O)C(OC(C)=O)C(OC(C)=O)C2OC(C)=O)cc1 (centres undefined),u,-18,6%,5.8µM*,u,u
COc1ccc(Cl)cc1CNCCSc1nnnn1-c1ccccc1,x,x,x,x,i,i
CCOC(=O)C1=NN(c2ccccc2)C2=NC(C)=C(C(=O)OC)C(c3ccc(C)cc3)N12 (centres undefined),2%,-22,4%,0%,i,15µM*
CSc1ccc(CCNC(=O)c2ccc(CS(=O)(=O)c3ccc(Br)cc3)o2)cc1,x,x,x,x,i,i
O=CNc1ccc2c(c1)Cc1cc([N+](=O)[O-])ccc1-2,u,u,-4%,3.3µM*,2.3µM*,u
CCc1ccc(OCc2n[nH]c(=S)n2Cc2ccccc2)cc1,-1%,7,-13%,1%,i,i
COc1cccc(S(=O)(=O)Nc2ccc(C(=O)Nc3ccncc3)cc2)c1,u,-2,-1%,1%,u,21µM*
CC(C)CN(CCCNC(=O)CN1C(=O)COc2ccc(S(=O)(=O)N3CCCC3)cc21)CC(C)C,u,-13,0%,-26%,i,i
Cn1c(=O)cc(OCC(=O)NCc2ccc(F)cc2Cl)c2ccccc21,x,x,x,x,i,i
O=C(COC(=O)Cc1ccc(Br)cc1)NCc1ccccc1,x,x,x,x,i,i
Oc1c(Br)cc(C=Nc2ccc3nc(-c4ccccc4)[nH]c3c2)c(O)c1Br,21µM*,-14,76%,u,i,i
CCOc1cc(/C=N/N=C(N)N)ccc1OCc1ccc(Cl)cc1,18µM*,-3,-20%,u,u,u
COCCNc1nc(SC)nc2sc3c(c12)CCN(C)C3,0%,46,160%,0%,i,i
CC(C)Nc1nc2c(S(=O)(=O)c3cccc(Cl)c3)nnn2c2ccsc12,x,x,x,x,i,i
O=C1c2ccccc2C(=O)C1(c1ccccc1)N1CCN(c2cccc(Cl)c2)CC1,x,x,x,x,i,i
Cc1cc(Nc2cc(Cl)nc(Sc3ccc(NC(=O)C4CC4)cc3)n2)n[nH]1,34%,16,0%,21µM*,1.6µM*,i
CCCN1CNc2c(c(=O)[nH]c(=S)n2CCC)C1,x,-4,x,x,x,x
Cn1c2c(c3ccccc31)CCN(CCCCN1CCN(c3ccccc3)CC1)C2=O,u,-2,-3%,u,i,5.8µM*
COc1cccc(/C=N/NC(=O)CSc2ccccc2C)c1OC,3%,-7,3%,-3%,i,u
Cc1nn(Cc2ccc(Cl)cc2Cl)c(C)c1NC(=O)CCl,u,0,-1%,18%,15µM*,18µM*
Cc1ccc(-n2ncc(C(=O)Nc3ccc4c(c3)OCO4)c2C2CCN(C(=O)OC(C)(C)C)CC2)c(C)c1,x,x,x,x,i,i
Cc1ccc(C(=O)Nc2nc(COc3ccccc3)cs2)s1,21µM*,-1,-19%,u,i,u
CCOC(=O)c1c(C)[nH]c(C2=NNC(=Nc3cccc(Cl)c3)SC2)c1C,6.5µM*,x,x,21µM*,x,x
Cc1ccc(N2C(=O)CN(Cc3sccc3C)C2=S)cc1C,u,-7,-2%,0%,u,16µM*
COc1ccc(-n2nc([N+](=O)[O-])c(=NCCc3ccc(C)cc3)n2O)cc1,7%,-93*,-5%,1%,i,i
SMILES,MCF10A rerep,Giardia killer,S-ASM inh,SW480 rereplic,KB-3-1 cytotox,KB-V1 MDR tox
O=C(CSc1nnc(-c2ccncc2)n1Cc1ccccc1)NC1CCCc2ccccc21 (centres undefined),u,-19,-3%,2%,i,10µM*
COc1ccc(-c2nnc(SCC(=O)NC3CCCCC3)nc2-c2ccc(OC)cc2)cc1,x,x,x,x,i,i
COc1ccc([N+](=O)[O-])c(S(=O)(=O)c2ccc(Cl)cc2)n1,3.7µM*,7,-1%,2.9µM*,u,i
CN(C)CCN(C)C1CN(C2CCCC2)S(=O)(=O)C1 (centres undefined),x,x,x,x,i,i
COc1ccccc1N(CC(=O)NC1CCCC1)C(=O)c1oc(C(C)(C)C)cc1C,11%,3,0%,6%,u,u
C=CCN(c1ccccc1)S(=O)(=O)c1cccc(C(=O)Nc2cc(C)ccn2)c1,19%,8,-1%,u,u,u
CN1C(=O)C(O)(CC(=O)c2cccnc2)c2ccccc21 (centres undefined),u,-16,0%,-4%,i,i
Cc1cc(C)cc(-n2c(SCC(=O)N3CCCCCC3)nc3c([nH]c4ccccc43)c2=O)c1,x,x,x,x,i,i
O=C(N/N=C/c1ccccc1C(=O)O)c1cccc(S(=O)(=O)N2CCCCC2)c1,-9%,6,2%,u,i,i
O=C(NNc1ccccc1Br)C(O)(c1cccc(C(F)(F)F)c1)c1cccc(C(F)(F)F)c1,u,-17,-20%,u,u,18µM*
CCc1ccc(/C=N\NC(=O)c2ccc(Br)o2)s1,1%,-6,-1%,14%,i,18µM*
CCCNC(=O)c1ccc2c(=O)c(O)c(-c3ccc(F)cc3)[nH]c2c1,-3%,-19,18%,5%,u,i
COc1ccc(CCN(C)c2ccc(S(=O)(=O)N3CCCC3)cc2[N+](=O)[O-])cc1OC,u,29,-4%,26%,u,2.6µM*
COc1ccc(F)cc1-c1cc(NC=O)c2ncc(-c3cc(OC)c(OC)c(OC)c3)n2c1,x,x,x,x,u,6.5µM*
COc1ccc(C2C(C#N)=C(N)OC3=C2C(=O)CC(C)C3)c(OC)c1OC (centres undefined),5%,-12,4%,-9%,i,i
CCOc1cccc(-c2cc(-c3n[nH]c(=S)n3CC)c3ccccc3n2)c1,26%,-11,-11%,15%,i,9.2µM*
O=C(CCCN=C1NS(=O)(=O)c2ccccc21)OCC(=O)c1ccccc1Cl,3.7µM*,-18,-1%,-4%,i,i
CCCCSc1nnc(CNC(=O)C23CC4CC(CC(C4)C2)C3)n1Cc1ccccc1,u,3,-1%,13%,u,2.6µM*
COc1ccccc1OCCSc1nc2ccccc2n1CC(=O)N1CCOCC1,x,x,x,x,i,i
CCN(CC)CCCCN1c2ccccc2Sc2ccccc21,26µM*,15,-4%,18µM*,u,u
O=C(CSc1nnnn1-c1cccc(F)c1)NC1CCCCC1,-3%,9,0%,-7%,i,18µM*
